The list is not random: actives were taken first. Their share in the collection is about 12%.
SARS PLpro yeast: SARS-CoV PLP inhibition in yeast; Potency, µM (top dose mostly 32.9 µM), inactives show top-dose activity, positive = growth rescue, most hits filed as activators; AID 485353; S. cerevisiae expressing SARS-CoV PLpro, growth rescue; 330,000 compounds, 0.19% hits; calls by dose curve; note: 0% is about no effect; nearly all actives have a fitted effect of over 55% in size
Sm TGR block: inhibitors of Schistosoma mansoni thioredoxin glutathione reductase. Q962Y6. purified TGR, DTNB reduction, TNB absorbance 405 nm. Potency, µM (titrated, usually from 114 µM), for the others: top-dose activity change, negative = inhibition, actives largely listed as inhibitors. 360,000 compounds, 3% hits. AID 485364; note: % is set by controls: 0 for no effect and ±100 for the full control effect; nearly all actives have a fitted effect of over 60% in size
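First, TGR (20 nM dispensed) and NADPH were mixed with compound. Second, a 15 min room-temperature incubation followed. Third, further NADPH and then DTNB were added to start the reaction. Finally, TNB absorbance was monitored kinetically.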
Pf growth 96h: inhibits malaria parasite growth, 96 h; Potency, µM (doses to about 28.7 µM), inactives show at the top dose activity change, negative = inhibition, actives largely listed as inhibitors; 320,000 compounds, 6.9% hits; P. falciparum luciferase reporter growth, 96 h; note: % is set by controls: 0 for no effect and ±100 for the full control effect
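Two-generation exposure (96 h) targets delayed-death phenotype. Reporter parasites carrying integrated firefly luciferase, in red cells at 2% hematocrit and 0.05% parasitemia final, kept at 37 C, 5% CO2; luminescence loss indicates inhibition.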
Pf growth 48h: P. falciparum growth inhibition at 48 hours (one generation). P. falciparum luciferase growth in erythrocytes, 48 h. Potency, µM (highest dose often 28.7 µM), without a hit: at the highest dose activity change, negative = inhibition, hits mostly inhibitors. 310,000 compounds, 5.9% hits. AID 504832; note: % is set by controls: 0 for no effect and ±100 for the full control effect
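Parasite viability was followed by luminescence of a genomically integrated firefly luciferase. Cultures held 0.1% parasitemia at 2% hematocrit (final), incubated under 5% CO2 at 37 C.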
AmpC inh detg: AmpC beta-lactamase inhibition with detergent present. P00811. Potency, µM (doses to about 114 µM), for the others: top-dose activity change, negative = inhibition, hits mostly inhibitors. 370,000 compounds, 0.041% hits. AmpC hydrolysis of nitrocefin, absorbance 480 nm, 0.01% Triton. AID 485294;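 note: 0% = no-compound wells and -100% = no-enzyme wells; nearly all actives have a fitted effect of over 25% in size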
Target sequence (P00811 whole entry, looked up): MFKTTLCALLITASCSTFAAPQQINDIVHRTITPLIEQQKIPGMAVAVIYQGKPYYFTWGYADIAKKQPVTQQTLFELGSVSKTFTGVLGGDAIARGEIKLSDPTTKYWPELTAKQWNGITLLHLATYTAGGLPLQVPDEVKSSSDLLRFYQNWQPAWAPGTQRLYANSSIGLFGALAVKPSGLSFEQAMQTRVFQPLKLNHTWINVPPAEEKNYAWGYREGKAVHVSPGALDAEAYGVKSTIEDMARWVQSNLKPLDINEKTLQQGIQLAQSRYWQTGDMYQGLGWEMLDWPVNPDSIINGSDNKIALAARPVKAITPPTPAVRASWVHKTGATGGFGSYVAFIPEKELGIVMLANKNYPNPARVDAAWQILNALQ
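AmpC (5.3 nM in the dispensed reagent) in 20 mM phosphate pH 7.0 with 0.01% (detergent screen) or 0.0001% Triton X-100 was preincubated with compounds for 15 min at room temperature. Nitrocefin was then added from an 800 uM solution, and hydrolysis was followed at 480 nm.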
AmpC inh no detg: blocks E. coli AmpC beta-lactamase in detergent-free assay; Potency, µM (top dose mostly 57.1 µM), for the others: top-dose activity change, negative = inhibition, hits mostly inhibitors; P00811; AmpC nitrocefin hydrolysis, absorbance 480 nm, 0.0001% Triton; 330,000 compounds, 0.52% hits;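 note: plate controls were no compound for no effect and no enzyme for full effect; nearly all actives have a fitted effect of over 20% in size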
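AmpC (5.3 nM in the dispensed reagent) in 20 mM phosphate pH 7.0 with 0.01% (detergent screen) or 0.0001% Triton X-100 was preincubated with compounds for 15 min at room temperature. Nitrocefin was then added from an 800 uM solution, and hydrolysis was followed at 480 nm.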
* marks the source's active call; other numbers are inactive results; ? = inconclusive; . = no result given; [ ] = remark or other dose. Unless noted, calls come from the whole dose curve; as a rule, active = well fitted curve in the direction sought with a large enough effect; inconclusive = small, poorly fitted or top-dose-only effect, or another doubt; inactive = no such curve, though single readings can be large; an effect the other way counts as inactive or inconclusive. Potency is the fitted concentration of half-maximal effect.

SMILES	SARS PLpro yeast	Sm TGR block	Pf growth 96h	Pf growth 48h	AmpC inh detg	AmpC inh no detg
C#Cc1ccc([C@H]2C=C(C(=O)N3CCN(Cc4ccccc4)CC3)O[C@@H](OCc3ccc(CO)cc3)C2)cc1	-1%	45µM*	2.3µM*	3.3µM*	-4%	75%
Cc1ccccc1/C=C/c1nc2ccccc2c(=O)n1CCc1ccccc1	14%	-3%	-5%	13µM*	-5%	-36%
Cc1ccc(C)c(NC(=O)C(Sc2ncnc3ccccc23)c2ccccc2)c1 (stereo not drawn)	3%	-11%	42%	-3%	-5%	-13%
COC(=O)c1ccc(C2/C(=C(/O)c3ccc(Cl)cc3)C(=O)C(=O)N2C2CCS(=O)(=O)C2)cc1 (stereo not drawn)	?	-2%	38%	0%	4%	-11%
Cc1ccccc1OCC(=O)OCC(=O)c1c[nH]c2ccccc12	1%	-4%	?	-9%	?	-29%
CCS(=O)(=O)N1CCC(C(=O)NCCc2ccccc2)CC1	1%	1%	1.5µM*	27%	-1%	-16%
O=C(Nc1cccc(-c2cn3cccnc3n2)c1)c1ccco1	-3%	-32%	?	-15%	6%	-23%
Cc1nn2c(Nc3ccccc3)c3c(nc2c1-c1ccccc1)CCC3	17%	-4%	5.9µM*	-28%	-7%	-17%
COCCCNC(=O)Cn1c(=O)n(-c2cccc(C)c2)c(=O)c2c1c1cc(C)ccc1n2C	.	6%	.	.	2%	.
CCCCC(=O)N(c1ccc(C(=O)O)cc1)c1nc(-c2ccc(Cl)cc2)c(CC)s1	-1%	.	?	2.3µM*	-5%	-13%
Cc1ccc(-c2cc(C(=O)N3CCCC(C(F)(F)F)C3)c3ccccc3n2)o1 (stereo not drawn)	-17%	28µM*	?	?	-18%	25%
COc1ccc(S(=O)(=O)Nc2cc(C(=O)NCCCOC(C)C)ccc2N2CCOCC2)cc1	0%	-9%	?	1%	3%	71%
O=C1c2oc3ccc(F)cc3c(=O)c2C(c2cccc([N+](=O)[O-])c2)N1CCCN1CCOCC1 (stereo not drawn)	.	0%	.	.	19%	.
CC(=O)C1=C(C)OC(N)=C(C#N)C1c1cccc2ccccc12 (stereo not drawn)	0%	11µM*	5%	1%	-4%	-24%
CC(C)(C)OC(=O)N[C@@H](COCc1ccccc1)C(=O)N[C@@H](CO)[C@H](O)[C@@H]1C[C@@H]1C(=O)NC1CCCCC1	5%	0%	?	?	-10%	114%
CCn1ncc(C2=NOC(C(=O)Nc3cnn(C45CC6CC(CC(C6)C4)C5)c3)C2)c1C (stereo not drawn)	6%	23%	0%	5.9µM*	?	119%
O=C(CSc1nc2ncc(Cl)cc2[nH]1)c1c[nH]c2ccccc12	1%	-5%	1.9µM*	10µM*	3%	-50%
O=C(CSc1nnc(CNc2ccc(F)cc2)n1-c1ccccc1)N1CCOCC1	-5%	-21%	?	?	-15%	23%
COc1ccccc1NC(=O)c1c(Nc2ccccc2C)sc(C(=O)Nc2cccc(Cl)c2)c1N	-15%	4%	10µM*	?	-6%	?
COc1ccc(OCC(=O)N2c3ccccc3CC2C)c([N+](=O)[O-])c1 (stereo not drawn)	-2%	.	.	.	.	-26%
CC(C)CNC(=O)COC(=O)C1c2ccccc2Oc2ccccc21	-3%	-8%	0%	24%	3%	37%
Cc1ccc(NC(=O)C2CCCN(S(=O)(=O)c3cnc[nH]3)C2)cc1C (stereo not drawn)	-1%	-5%	?	-1%	-11%	-18%
O=C(C1CC1)N1CCN(c2nc3ccc(F)cc3s2)CC1	.	10%	.	.	1%	.
COc1ccccc1N1CCN(Cc2cccc(OC)c2O)CC1	5%	3%	?	7.4µM*	-14%	-9%
O=C(SCC(O)C(O)CS)c1cccs1 (stereo not drawn)	0%	-28%	-25%	?	-4%	-25%
SMILES	SARS PLpro yeast	Sm TGR block	Pf growth 96h	Pf growth 48h	AmpC inh detg	AmpC inh no detg
Cc1nnc(N2C(=O)c3cccc4c([N+](=O)[O-])ccc(c34)C2=O)s1	-2%	4.5µM*	-32%	-6%	5%	-14%
Cc1cc(C)n2c(SCC(=O)Nc3ccccc3C#N)nnc2n1	3%	-1%	?	-22%	?	-18%
COC(=O)Cc1cc(=O)[nH]c(/N=C(\N)Nc2ccc(C(C)C)cc2)n1	1%	9%	0.83µM*	24%	4%	13%
C=CCc1cc(OC)ccc1OCCOCCN1CCc2ccccc2C1	12%	-3%	13µM*	37%[5.75 µM]	6%	123%
CC1(C)CC(=O)C(C(c2ccc(F)cc2)C2C(=O)CC(C)(C)CC2=O)C(=O)C1	4%	45µM*	?	-3%	-3%	-10%
CC(/C=N/NC(=O)c1ccc(CN2c3cccc4cccc(c34)S2(=O)=O)cc1)c1ccccc1 (stereo not drawn)	4%	3%	?	-10%	-5%	-42%
S=C(NCc1cccs1)Nc1cc(Cl)cc(Cl)c1	-6%	11µM*	?	?	?	?
COC(=O)c1c(C)n(-c2ccc(OC)cc2)c2ccc(O)cc12	4%	-25%	20%	12µM*	1%	-32%
COc1ccc(OC)c(-c2cn(S(=O)(=O)c3ccccc3)nc2N)c1	6%	2%	15µM*	.	?	-38%
CCS(=O)(=O)N1CCN(C(=O)c2ccco2)CC1	2%	35%	.	5%	?	-8%
COc1ccc(C[C@@H]2CN3C(=NC[C@@H]3C)N2CCNC(=O)c2ccc(C)c(Br)c2)cc1	0%	-15%	13µM*	?	6%	11%
COc1cccc(N2C(=O)/C(=C/c3ccc(C)o3)C(=O)NC2=S)c1	3%	1.8µM*	?	12%	-1%	-46%
O=C1C=C(c2cccc(Cl)c2)C[C@@H](c2ccc(Cl)cc2)C1	-3%	-16%	2.1µM*	3.3µM*	6%	-3%
Oc1cccc(Nc2nc(O)c(/C=C3\C=Nc4ccccc43)s2)c1	0%	-1%	-16%	30%	-3%	-60%
Cc1ccc(C(=O)Cc2nc3ccccc3[nH]2)cc1	1%	1%	?	0.37µM*	-12%	-44%
C=CCNC(=O)/C(=C/c1ccccc1OCC)NC(=O)c1ccccc1	25%	0%	?	4%	?	-6%
CCOc1cc(C(=O)Nc2ccc(S(=O)(=O)Nc3nnc(CC)s3)cc2)cc(OCC)c1OCC	0%	-11%	?	?	-12%	-28%
